Experimental data from PubChem BioAssay (NCI).
About 83,000 compounds went through this panel and 20% of them were active in at least one assay; those are over-represented in the sample as a whole.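 Interpretation: 100, growth as untreated; towards 0, rising growth inhibition; 0, no net growth; 0 to -100, cell death. Compounds scoring below 10 were considered active.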 Activity calls are given as the source filed them.

Tests used:
Experiment in all cases: NCI-60 one-dose screen, 48 h (100 = growth as untreated, 0 = no growth, -100 = all killed)
Settings in all cases: 10 µM unless noted
HCT-15 colon = system: HCT-15 colon
HT29 colon = system: HT29 colon
SNB-75 CNS = system: SNB-75 CNS
SNB-19 CNS = system: SNB-19 CNS
U251 CNS = system: U251 CNS
PC-3 prostate = system: PC-3 prostate
UACC-62 melanoma = system: UACC-62 melanoma
LOX IMVI melanoma = system: LOX IMVI melanoma
SK-MEL-28 melanoma = system: SK-MEL-28 melanoma
SK-MEL-2 melanoma = system: SK-MEL-2 melanoma
EKVX NSCLC = system: EKVX NSCLC
SN12C renal = system: SN12C renal
UO-31 renal = system: UO-31 renal
TK-10 renal = system: TK-10 renal
ACHN renal = system: ACHN renal
CAKI-1 renal = system: CAKI-1 renal
A498 renal = system: A498 renal
CCRF-CEM leukemia = system: CCRF-CEM leukemia
MOLT-4 leukemia = system: MOLT-4 leukemia

Measured: growth

O=C1NC(=O)C(c2ccc(Cl)cc2Cl)N1 (configuration not stated)
inactive: HCT-15 colon 108% | HT29 colon 106% | SNB-75 CNS 92.7% | SNB-19 CNS 97.1% | U251 CNS 103% | PC-3 prostate 104% | UACC-62 melanoma 97.7% | LOX IMVI melanoma 104% | SK-MEL-28 melanoma 112% | SK-MEL-2 melanoma 110% | EKVX NSCLC 113% | SN12C renal 104% | UO-31 renal 73.2% | TK-10 renal 98.1% | ACHN renal 110% | CAKI-1 renal 100% | A498 renal 96.6% | CCRF-CEM leukemia 93.2% | MOLT-4 leukemia 94.3%

Nc1ccc(S(=O)(=O)O)c2ccc(N=Nc3ccc(N=Nc4ccc(S(=O)(=O)O)cc4)c4ccccc34)c(O)c12
inactive: HCT-15 colon 115% | HT29 colon 103% | SNB-75 CNS 76.5% | SNB-19 CNS 95.9% | U251 CNS 111% | PC-3 prostate 91.6% | UACC-62 melanoma 91.3% | LOX IMVI melanoma 98.1% | SK-MEL-28 melanoma 109% | SK-MEL-2 melanoma 110% | EKVX NSCLC 124% | SN12C renal 98.1% | UO-31 renal 55.8% | TK-10 renal 98.7% | ACHN renal 101% | CAKI-1 renal 95.3% | A498 renal 98.8% | CCRF-CEM leukemia 106% | MOLT-4 leukemia 80.2%

CCCOc1ccc2nc(NC(=O)OC)[nH]c2c1
active: HT29 colon 0.423% | SK-MEL-2 melanoma -1.33% | A498 renal 9.31% | CCRF-CEM leukemia 7.62%
inactive: HCT-15 colon 12.4% | SNB-75 CNS 46.1% | SNB-19 CNS 34% | U251 CNS 12.7% | PC-3 prostate 19.7% | UACC-62 melanoma 22.3% | LOX IMVI melanoma 24.4% | SK-MEL-28 melanoma 66.5% | EKVX NSCLC 57.1% | SN12C renal 23.2% | UO-31 renal 37.5% | TK-10 renal 35.7% | ACHN renal 31.5% | CAKI-1 renal 51.7% | MOLT-4 leukemia 17.7%

CC(C)C[C@@H](NC(=O)[C@@H](Cc1ccccc1)NC(=O)c1cnccn1)B1Oc2ccc(C[C@H](NC(=O)[C@H](Cc3ccc4c(c3)OB([C@@H](CC(C)C)NC(=O)[C@@H](Cc3ccccc3)NC(=O)c3cnccn3)O4)NC(=O)[C@@H](N)CC3CCC4OB([C@@H](CC(C)C)NC(=O)[C@@H](CC5CCCCC5)NC(=O)C5CNCCN5)OC4C3)C(=O)NCCCC[C@@H]3NC(=O)[C@@H](Cc4ccccc4)NC(=O)[C@H](CC(=O)O)NC(=O)CNC(=O)[C@H](CCCNC(=N)N)NC3=O)cc2O1 (some centres not stated)
active: HCT-15 colon -49.1% | HT29 colon -61.9% | SNB-75 CNS -64% | SNB-19 CNS -24.7% | U251 CNS -58.4% | PC-3 prostate -48.4% | UACC-62 melanoma -73.8% | LOX IMVI melanoma -87.9% | SK-MEL-28 melanoma -31.7% | SK-MEL-2 melanoma -15.9% | EKVX NSCLC -16.4% | SN12C renal -40.2% | UO-31 renal -27.2% | TK-10 renal -77.8% | ACHN renal -11.9% | CAKI-1 renal -40.9% | A498 renal -96% | CCRF-CEM leukemia 2.22% | MOLT-4 leukemia 1.17%

CC(=O)Nc1ccc(S(=O)(=O)Nc2cccc(-c3nc(-c4ccc(NC(=O)c5cccnc5)cc4Cl)no3)c2)cc1
active: HT29 colon 9.79%
inactive: HCT-15 colon 88.3% | SNB-75 CNS 27.6% | SNB-19 CNS 37.7% | U251 CNS 29.7% | PC-3 prostate 25.8% | UACC-62 melanoma 37.4% | LOX IMVI melanoma 40.2% | SK-MEL-28 melanoma 50.6% | SK-MEL-2 melanoma 35.9% | EKVX NSCLC 54.3% | SN12C renal 41.3% | UO-31 renal 82.9% | TK-10 renal 69.9% | ACHN renal 81.2% | CAKI-1 renal 90.6% | A498 renal 36.9% | CCRF-CEM leukemia 23.3% | MOLT-4 leukemia 25.8%

CCC(=O)c1ccc(Cl)s1
inactive: HCT-15 colon 105% | HT29 colon 96.9% | SNB-75 CNS 91.4% | SNB-19 CNS 102% | U251 CNS 94.6% | PC-3 prostate 98.4% | UACC-62 melanoma 106% | LOX IMVI melanoma 107% | SK-MEL-28 melanoma 99.6% | SK-MEL-2 melanoma 102% | EKVX NSCLC 117% | SN12C renal 101% | UO-31 renal 98% | TK-10 renal 103% | ACHN renal 107% | CAKI-1 renal 102% | A498 renal 98.4% | CCRF-CEM leukemia 101% | MOLT-4 leukemia 94%

CCCCN(CCCC)CCCn1c(-c2ccccc2)ccc1-c1ccccc1
inactive: HCT-15 colon 55.3% | HT29 colon 33.1% | SNB-75 CNS 83.4% | SNB-19 CNS 83.4% | U251 CNS 58.3% | PC-3 prostate 48% | UACC-62 melanoma 82.4% | LOX IMVI melanoma 68.7% | SK-MEL-28 melanoma 88.8% | SK-MEL-2 melanoma 93.5% | EKVX NSCLC 49.6% | SN12C renal 70.7% | UO-31 renal 56.9% | TK-10 renal 83.1% | ACHN renal 62.9% | CAKI-1 renal 59.8% | A498 renal 59.3% | CCRF-CEM leukemia 44.3%

CC(C)CC1C(=O)N2CCC[C@H]2C2(O)O[C@](NC(=O)C3C=C4c5cccc6[nH]c(Br)c(c56)C[C@H]4N(C)C3)(C(C)C)C(=O)N12 (some centres not stated)
inactive: HCT-15 colon 43.1% | HT29 colon 53.2% | SNB-75 CNS 35.5% | SNB-19 CNS 69.9% | U251 CNS 53.4% | PC-3 prostate 20.4% | UACC-62 melanoma 56.4% | LOX IMVI melanoma 62.5% | SK-MEL-28 melanoma 91.3% | SK-MEL-2 melanoma 77.4% | EKVX NSCLC 54.6% | SN12C renal 40.3% | UO-31 renal 36.2% | TK-10 renal 54.6% | ACHN renal 43.6% | CAKI-1 renal 61.1% | A498 renal 76.5% | CCRF-CEM leukemia 58.3%

COc1ccc(/C=C/c2nc3ccccc3nc2/C=C/c2ccc(OC)cc2)cc1
inactive: HCT-15 colon 94.5% | HT29 colon 95.1% | SNB-75 CNS 87.8% | SNB-19 CNS 108% | U251 CNS 95.4% | PC-3 prostate 80.3% | UACC-62 melanoma 90% | LOX IMVI melanoma 102% | SK-MEL-28 melanoma 102% | SK-MEL-2 melanoma 101% | EKVX NSCLC 96.2% | SN12C renal 101% | UO-31 renal 84.7% | TK-10 renal 95.8% | ACHN renal 97.6% | CAKI-1 renal 86.4% | A498 renal 83.9% | CCRF-CEM leukemia 98.2% | MOLT-4 leukemia 99.1%

CCC([N+](=O)[O-])S(=O)(=O)c1ccc(C)cc1 (configuration not stated)
inactive: HCT-15 colon 105% | HT29 colon 101% | SNB-75 CNS 85.1% | SNB-19 CNS 94.4% | U251 CNS 100% | PC-3 prostate 101% | UACC-62 melanoma 101% | LOX IMVI melanoma 98.2% | SK-MEL-28 melanoma 112% | SK-MEL-2 melanoma 107% | EKVX NSCLC 110% | SN12C renal 95.3% | UO-31 renal 82% | TK-10 renal 102% | ACHN renal 104% | CAKI-1 renal 80% | A498 renal 103% | CCRF-CEM leukemia 99% | MOLT-4 leukemia 117%

Cc1ccc(NC(=O)C2CCC(CN3CCN(C)CC3)CC2)cc1Nc1nccc(-c2cccnc2)n1 (configuration not stated)
inactive: HCT-15 colon 95.2% | HT29 colon 100% | SNB-75 CNS 77.6% | SNB-19 CNS 100% | U251 CNS 95% | PC-3 prostate 103% | UACC-62 melanoma 103% | LOX IMVI melanoma 90.8% | SK-MEL-28 melanoma 99.7% | SK-MEL-2 melanoma 112% | EKVX NSCLC 97.6% | SN12C renal 91.9% | UO-31 renal 83.3% | TK-10 renal 121% | ACHN renal 94.9% | CAKI-1 renal 95.5% | A498 renal 89.6% | CCRF-CEM leukemia 109% | MOLT-4 leukemia 89.8%

O=C1c2cc3c(cc2-c2c1c1ccc(F)cc1c(=O)n2C[C@H](O)[C@H](O)[C@H](O)CO)OCO3
active: HCT-15 colon 0.724% | HT29 colon -4.15% | SNB-75 CNS -36.9% | SNB-19 CNS 2.14% | U251 CNS -22.4% | PC-3 prostate 6.99% | UACC-62 melanoma -70.4% | LOX IMVI melanoma -33.5% | SK-MEL-28 melanoma -30.6% | SK-MEL-2 melanoma -33.4% | EKVX NSCLC 5.59% | SN12C renal -18% | UO-31 renal -55.2% | TK-10 renal -25.7% | ACHN renal -53.8% | CAKI-1 renal -20.6% | A498 renal -85.7% | CCRF-CEM leukemia 2.16% | MOLT-4 leukemia -12.3%

O=C1C=C(O)C(=O)C(CC2=C(O)C(=O)C=C(O)C2=O)=C1O
inactive: HCT-15 colon 105% | HT29 colon 107% | SNB-75 CNS 83.5% | SNB-19 CNS 112% | U251 CNS 102% | PC-3 prostate 95.2% | UACC-62 melanoma 103% | LOX IMVI melanoma 89.9% | SK-MEL-28 melanoma 110% | SK-MEL-2 melanoma 104% | EKVX NSCLC 102% | SN12C renal 97.8% | UO-31 renal 94.6% | TK-10 renal 106% | ACHN renal 97.5% | CAKI-1 renal 104% | A498 renal 86.6% | CCRF-CEM leukemia 115% | MOLT-4 leukemia 104%

O=C1c2cc3c(cc2-c2c1c1ccc(Cl)cc1c(=O)n2CCCN1CCOCC1)OCO3
inactive: HCT-15 colon 80.9% | HT29 colon 63.3% | SNB-75 CNS 84.2% | SNB-19 CNS 47.1% | U251 CNS 27.4% | PC-3 prostate 74% | UACC-62 melanoma 23.6% | LOX IMVI melanoma 26.7% | SK-MEL-28 melanoma 99.9% | SK-MEL-2 melanoma 100% | EKVX NSCLC 93.8% | SN12C renal 46.3% | UO-31 renal 44.5% | TK-10 renal 103% | ACHN renal 13.1% | CAKI-1 renal 21.4% | A498 renal 76.2% | CCRF-CEM leukemia 20.7%
active: MOLT-4 leukemia 8.7%

O=Nc1c(O)c(Cl)cc2ccccc12
inactive: HCT-15 colon 87.9% | HT29 colon 83.1% | SNB-75 CNS 62% | SNB-19 CNS 88.9% | U251 CNS 65.6% | PC-3 prostate 66.7% | UACC-62 melanoma 77.5% | LOX IMVI melanoma 72.4% | SK-MEL-28 melanoma 92.1% | SK-MEL-2 melanoma 93.4% | EKVX NSCLC 111% | SN12C renal 82.6% | UO-31 renal 64.3% | TK-10 renal 66.3% | ACHN renal 65.3% | CAKI-1 renal 76.5% | A498 renal 77.2% | CCRF-CEM leukemia 39.4% | MOLT-4 leukemia 45.7%

CN1CCN(CCCOc2cccc3nc(Nc4ccc(Cl)c(F)c4)ccc23)CC1
inactive: SNB-75 CNS 48.2% | SNB-19 CNS 42.3% | U251 CNS 26.1% | PC-3 prostate 39% | SK-MEL-28 melanoma 18.1% | SK-MEL-2 melanoma 83.7% | EKVX NSCLC 61.7% | SN12C renal 63.7% | UO-31 renal 22.5% | TK-10 renal 88.4% | ACHN renal 10.5% | CAKI-1 renal 56.2% | A498 renal 55.4% | CCRF-CEM leukemia 19.3%
active: HCT-15 colon -48.3% | HT29 colon -59.7% | UACC-62 melanoma -55.5% | LOX IMVI melanoma -96.1% | MOLT-4 leukemia -22%
